Structures can show the parent of a compound that is named as a salt.
These compounds were tested on S. cerevisiae SK1 pCDA2-eGFP (USY613), sporulating (assay: CDA2-GFP sporulation assay sensitivity score (z-score vs DMSO controls); higher = stronger inhibition of sporulation, active = hit call of the paper). Details: stock concentration (mM, diluted 1:100): 10.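 Further: active if sensitivity score above 5.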

**Q.** For `c1ccc2c3c([nH]c2c1)CNCC3` [Tryptoline], which “CDA2-GFP sporulation assay sensitivity score” value is on record?
**A.** The value was 11.7 (active).

**Q.** Which “CDA2-GFP sporulation assay sensitivity score” value does the source give for `C[C@H]1CCC[C@H](O)CCCCCc2cc(O)cc(O)c2C(=O)O1` [Zeranol] here?
**A.** Its value is -2.75 (inactive).

**Q.** With `COc1ccc(CCN)cc1OC` [Homoveratrylamine] as the compound, how does the “CDA2-GFP sporulation assay sensitivity score” value read?
**A.** Its value is -0.12 (inactive).

**Q.** With `CN=C1CN(O)C(c2ccccc2)=c2cc(Cl)ccc2=N1` [Chlordiazepoxide] as the compound, how does the “CDA2-GFP sporulation assay sensitivity score” value read?
**A.** Its value is 1.73 (inactive).

**Q.** How did the “CDA2-GFP sporulation assay sensitivity score” value turn out when `C[N+]1(C)CCN(c2ccccc2)CC1` [Dimethylphenylpiperazinium Iodide] was run?
**A.** The value was -0.6 (inactive).

**Q.** For `COc1cc(N)c(Cl)cc1C(=O)NC1CN2CCC1CC2` (configuration not stated) [Zacopride], which “CDA2-GFP sporulation assay sensitivity score” value is on record?
**A.** The value was 2.91 (inactive).

**Q.** How did the “CDA2-GFP sporulation assay sensitivity score” value turn out when `CC[C@]1(O)CC[C@H]2[C@@H]3CCC4=CCCC[C@@H]4[C@H]3CC[C@@]21C` [Ethylestrenol] was run?
**A.** The value was 8.75 (active).

**Q.** `CCN(C(C)=O)c1cccc(-c2ccnc3c(C#N)cnn23)c1` [Zaleplon] was tested. Which “CDA2-GFP sporulation assay sensitivity score” value did it give?
**A.** The value was 6.36 (inactive).

**Q.** `CNC1CC(c2ccc(Cl)c(Cl)c2)c2ccccc21` (configuration not stated) [Indatraline] was tested. Which “CDA2-GFP sporulation assay sensitivity score” value did it give?
**A.** Its value is 2.43 (inactive).

**Q.** Which “CDA2-GFP sporulation assay sensitivity score” value does the source give for `CC[C@@H]1C=CC=CC[C@H](C)[C@@H](O)[C@@H](C)C(=O)[C@H](C)[C@@H](O)[C@H](C)C(=O)[C@H](C)[C@@H](O)[C@H](C)C=CC(=O)O[C@H]2[C@@H](C)[C@@H](CC1)O[C@@]1(CC[C@@H](C)[C@@H](C[C@H](C)O)O1)[C@@H]2C` [Oligomycin c] here?
**A.** The value was -1.43 (inactive).

**Q.** Which “CDA2-GFP sporulation assay sensitivity score” value does the source give for `C[C@]12CC[C@H](O)CC1=CC[C@@H]1[C@@H]2CC[C@]2(C)C(=O)CC[C@@H]12` [Dehydroepiandrosterone] here?
**A.** The value was 15.7 (active).

**Q.** How did the “CDA2-GFP sporulation assay sensitivity score” value turn out when `c1ccc(Cn2ccnc2)cc1` [1-Benzylimidazole] was run?
**A.** The value was 2.48 (inactive).

**Q.** How did the “CDA2-GFP sporulation assay sensitivity score” value turn out when `O=C(O)C(Cl)Cl` [Dichloroacetic acid] was run?
**A.** The value was 1.21 (inactive).

**Q.** Which “CDA2-GFP sporulation assay sensitivity score” value does the source give for `C#CCN(C)[C@H](C)Cc1ccccc1` [Selegiline] here?
**A.** The value was -0.13 (inactive).

**Q.** `COc1cc2c(cc1OC)[C@@]13CCN4CC5=CCO[C@H]6CC(=O)N2[C@H]1[C@H]6[C@H]5C[C@H]43` [Brucine] was tested. Which “CDA2-GFP sporulation assay sensitivity score” value did it give?
**A.** The value was -1.75 (inactive).

**Q.** How did the “CDA2-GFP sporulation assay sensitivity score” value turn out when `CC(C)[C@]12O[C@H]1[C@@H]1O[C@]13[C@]1(O[C@H]1C[C@H]1C4=C(CC[C@@]13C)C(=O)OC4)[C@@H]2O` [Triptolide] was run?
**A.** Its value is -1.02 (inactive).

**Q.** For `Oc1ccc2c3c1O[C@H]1[C@@H](O)CC[C@@]4(O)[C@@H](C2)N(CC2CCC2)CC[C@]314` [Nalbuphine], which “CDA2-GFP sporulation assay sensitivity score” value is on record?
**A.** Its value is -0.4 (inactive).

**Q.** For `CNC(=O)Oc1ccc2c(c1)[C@]1(C)CCN(C)[C@@H]1N2C` [Physostigmine], which “CDA2-GFP sporulation assay sensitivity score” value is on record?
**A.** Its value is 0.21 (inactive).

**Q.** With `C[C@]12Cc3c[nH]nc3C[C@@H]1CC[C@@H]1[C@@H]2CC[C@@]2(C)[C@H]1CC[C@]2(C)O` [Stanozolol] as the compound, how does the “CDA2-GFP sporulation assay sensitivity score” value read?
**A.** Its value is -4.38 (inactive).

**Q.** For `c1ccc2c(c1)Nc1ccccc1S2` [Phenothiazine], which “CDA2-GFP sporulation assay sensitivity score” value is on record?
**A.** The value was 3.38 (inactive).

**Q.** `OC1CCCCC1N1CCC(c2ccccc2)CC1` (configuration not stated) [Vesamicol hydrochloride] was tested. Which “CDA2-GFP sporulation assay sensitivity score” value did it give?
**A.** The value was 1.08 (inactive).

**Q.** `Oc1ccc2c3c1O[C@H]1c4[nH]c5ccccc5c4C[C@@]4(O)[C@@H](C2)N(CC2CC2)CC[C@]314` [Naltrindole] was tested. Which “CDA2-GFP sporulation assay sensitivity score” value did it give?
**A.** Its value is 3.11 (inactive).

**Q.** With `CN1C(=O)CN=C(c2ccccc2)c2cc(Cl)ccc21` [Diazepam] as the compound, how does the “CDA2-GFP sporulation assay sensitivity score” value read?
**A.** The value was 4.97 (inactive).

**Q.** How did the “CDA2-GFP sporulation assay sensitivity score” value turn out when `CNCC(O)c1ccc(O)cc1` (configuration not stated) [Synephrine] was run?
**A.** Its value is 4.04 (inactive).

**Q.** Which “CDA2-GFP sporulation assay sensitivity score” value does the source give for `NC(=O)C[S+]([O-])C(c1ccccc1)c1ccccc1` (configuration not stated) [Modafinil] here?
**A.** Its value is -0.48 (inactive).

Same assay, conditions: stock concentration (mM, diluted 1:100): 10.1

**Q.** Which “CDA2-GFP sporulation assay sensitivity score” value does the source give for `C[C@]12CC[C@H](O)CC1=CC[C@@H]1[C@@H]2CC[C@@]2(C)[C@H]1CC[C@]2(C)O` [Methylandrostenediol] here?
**A.** Its value is 0.44 (inactive).

**Q.** `CCOC(=O)c1cncn1[C@H](C)c1ccccc1` [Etomidate] was tested. Which “CDA2-GFP sporulation assay sensitivity score” value did it give?
**A.** Its value is 6.33 (active).

**Q.** Which “CDA2-GFP sporulation assay sensitivity score” value does the source give for `NC(=O)OCCCc1ccccc1` [Phenprobamate] here?
**A.** The value was -0.41 (inactive).

The compounds below were run on S. cerevisiae AD1-9 (efflux-pump deficient), vegetative growth in YPD (assay: growth sensitivity score (doubling time z-score vs DMSO controls); higher = slower growth, strongly negative scores also mark growth inhibition (complete suppression), active = hit call of the paper). Details: stock concentration (mM, diluted 1:100): 10.
Method in brief: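 Rich medium in microtiter plates was seeded with Saccharomyces cerevisiae strains BY4741 and AD1-9 at an OD600 of 0.065, and compounds were added as a 1:100 dilution of DMSO stock. A Tecan GENios reader recorded optical density every 15 min for 24 hours, with eight solvent-only wells in each experiment. Average doubling time was the time to reach a set generation point divided by generation number. The growth sensitivity score was the compound mean minus the solvent-only mean, divided by the solvent-only standard deviation.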

**Q.** With `c1ccc2c3c([nH]c2c1)CNCC3` [Tryptoline] as the compound, how does the growth sensitivity score read?
**A.** The growth sensitivity score was -1.27 (inactive).

**Q.** How did the growth sensitivity score turn out when `C[C@H]1CCC[C@H](O)CCCCCc2cc(O)cc(O)c2C(=O)O1` [Zeranol] was run?
**A.** Its growth sensitivity score is 18.3 (active).

**Q.** How did the growth sensitivity score turn out when `COc1ccc(CCN)cc1OC` [Homoveratrylamine] was run?
**A.** Its growth sensitivity score is -1.46 (inactive).

**Q.** For `CN=C1CN(O)C(c2ccccc2)=c2cc(Cl)ccc2=N1` [Chlordiazepoxide], which growth sensitivity score is on record?
**A.** Its growth sensitivity score is 0.94 (inactive).

**Q.** How did the growth sensitivity score turn out when `C[N+]1(C)CCN(c2ccccc2)CC1` [Dimethylphenylpiperazinium Iodide] was run?
**A.** Its growth sensitivity score is -0.59 (inactive).

**Q.** For `COc1cc(N)c(Cl)cc1C(=O)NC1CN2CCC1CC2` (configuration not stated) [Zacopride], which growth sensitivity score is on record?
**A.** The growth sensitivity score was -2.46.

**Q.** How did the growth sensitivity score turn out when `CC[C@]1(O)CC[C@H]2[C@@H]3CCC4=CCCC[C@@H]4[C@H]3CC[C@@]21C` [Ethylestrenol] was run?
**A.** Its growth sensitivity score is 93.9 (active).

**Q.** With `CCN(C(C)=O)c1cccc(-c2ccnc3c(C#N)cnn23)c1` [Zaleplon] as the compound, how does the growth sensitivity score read?
**A.** The growth sensitivity score was -0.13 (inactive).

**Q.** How did the growth sensitivity score turn out when `CC[C@@H]1C=CC=CC[C@H](C)[C@@H](O)[C@@H](C)C(=O)[C@H](C)[C@@H](O)[C@H](C)C(=O)[C@H](C)[C@@H](O)[C@H](C)C=CC(=O)O[C@H]2[C@@H](C)[C@@H](CC1)O[C@@]1(CC[C@@H](C)[C@@H](C[C@H](C)O)O1)[C@@H]2C` [Oligomycin c] was run?
**A.** The growth sensitivity score was 0.66 (inactive).

**Q.** For `C[C@]12CC[C@H](O)CC1=CC[C@@H]1[C@@H]2CC[C@]2(C)C(=O)CC[C@@H]12` [Dehydroepiandrosterone], which growth sensitivity score is on record?
**A.** Its growth sensitivity score is 70.9 (active).

**Q.** Which growth sensitivity score does the source give for `c1ccc(Cn2ccnc2)cc1` [1-Benzylimidazole] here?
**A.** Its growth sensitivity score is -1.25 (inactive).

**Q.** `O=C(O)C(Cl)Cl` [Dichloroacetic acid] was tested. Which growth sensitivity score did it give?
**A.** The growth sensitivity score was 0.15 (inactive).

**Q.** How did the growth sensitivity score turn out when `C#CCN(C)[C@H](C)Cc1ccccc1` [Selegiline] was run?
**A.** Its growth sensitivity score is -1.83 (inactive).

**Q.** With `COc1cc2c(cc1OC)[C@@]13CCN4CC5=CCO[C@H]6CC(=O)N2[C@H]1[C@H]6[C@H]5C[C@H]43` [Brucine] as the compound, how does the growth sensitivity score read?
**A.** The growth sensitivity score was -0.99 (inactive).

**Q.** Which growth sensitivity score does the source give for `CC(C)[C@]12O[C@H]1[C@@H]1O[C@]13[C@]1(O[C@H]1C[C@H]1C4=C(CC[C@@]13C)C(=O)OC4)[C@@H]2O` [Triptolide] here?
**A.** Its growth sensitivity score is -2.17.

**Q.** With `Oc1ccc2c3c1O[C@H]1[C@@H](O)CC[C@@]4(O)[C@@H](C2)N(CC2CCC2)CC[C@]314` [Nalbuphine] as the compound, how does the growth sensitivity score read?
**A.** Its growth sensitivity score is -1.74 (inactive).

**Q.** `CNC(=O)Oc1ccc2c(c1)[C@]1(C)CCN(C)[C@@H]1N2C` [Physostigmine] was tested. Which growth sensitivity score did it give?
**A.** Its growth sensitivity score is -0.52 (inactive).

**Q.** How did the growth sensitivity score turn out when `C[C@]12Cc3c[nH]nc3C[C@@H]1CC[C@@H]1[C@@H]2CC[C@@]2(C)[C@H]1CC[C@]2(C)O` [Stanozolol] was run?
**A.** Its growth sensitivity score is 9.25 (active).

**Q.** Which growth sensitivity score does the source give for `c1ccc2c(c1)Nc1ccccc1S2` [Phenothiazine] here?
**A.** The growth sensitivity score was 11.7 (active).

**Q.** How did the growth sensitivity score turn out when `OC1CCCCC1N1CCC(c2ccccc2)CC1` (configuration not stated) [Vesamicol hydrochloride] was run?
**A.** Its growth sensitivity score is -0.57 (inactive).

**Q.** Which growth sensitivity score does the source give for `Oc1ccc2c3c1O[C@H]1c4[nH]c5ccccc5c4C[C@@]4(O)[C@@H](C2)N(CC2CC2)CC[C@]314` [Naltrindole] here?
**A.** Its growth sensitivity score is -3.12.

**Q.** For `CN1C(=O)CN=C(c2ccccc2)c2cc(Cl)ccc21` [Diazepam], which growth sensitivity score is on record?
**A.** The growth sensitivity score was 5.55 (active).

**Q.** Which growth sensitivity score does the source give for `CNCC(O)c1ccc(O)cc1` (configuration not stated) [Synephrine] here?
**A.** Its growth sensitivity score is 0.18 (inactive).

**Q.** For `NC(=O)C[S+]([O-])C(c1ccccc1)c1ccccc1` (configuration not stated) [Modafinil], which growth sensitivity score is on record?
**A.** Its growth sensitivity score is -1.24 (inactive).
